Experimental data from PubChem BioAssay (NCI).
Compounds without any hit were thinned out: in the full panel of roughly 79,000, 15% have a hit. No stated cut-off is given here; in the data, active means growth inhibition above about 70%; inactive means the rest.

Experiments:
[1] = NCI Yeast Anticancer Drug Screen. Data for the rad50 strain (AID 155);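 further: 0% = growth of vehicle-only cultures of the same strain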; conditions: S. cerevisiae rad50 strain growth inhibition; at 50.0 µM; hits give high values
Procedure, shortened: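 Growth of the mutant yeast was measured after compound exposure and referenced to vehicle-treated cultures.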

[2] = NCI Yeast Anticancer Drug Screen. Data for the mec2-1 strain (AID 157); conditions: S. cerevisiae mec2-1 strain, at 50.0 µM, hits give high values
Procedure, shortened: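 Growth inhibition is read against vehicle-treated controls after compound exposure of the mec2-1 yeast strain, which is defective in DNA damage repair or cell cycle control.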

[3] = NCI Yeast Anticancer Drug Screen. Data for the sgs1 mgt1 strain (AID 161);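 further: 0% = growth of cultures given vehicle only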; conditions: S. cerevisiae sgs1 mgt1 strain, at 50.0 µM, hits give high values
Procedure, shortened: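 This yeast growth screen uses a strain with defined DNA-repair lesions; compound-treated growth is compared with vehicle-treated growth.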

[4] = NCI Yeast Anticancer Drug Screen. Data for the cln2 rad14 strain (AID 165);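 further: 0% = growth equal to vehicle treated cultures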; conditions: S. cerevisiae cln2 rad14 strain, at 50.0 µM, hits give high values
Procedure, shortened: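 Growth inhibition, relative to vehicle-treated controls, is the read-out. The test organism is a yeast strain with defined genetic alterations, cln2 rad14.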

[5] = NCI Yeast Anticancer Drug Screen. Data for the bub3 strain (AID 167); conditions: S. cerevisiae bub3 mutant strain, at 50.0 µM, hits give high values
Procedure, shortened: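 Whole-cell yeast assay. The mutant strain was incubated with compounds, and growth inhibition was determined by comparison with vehicle-treated cells.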

[6] = NCI Yeast Anticancer Drug Screen. Data for the mlh1 rad18 strain (AID 175); conditions: S. cerevisiae mlh1 rad18 strain growth inhibition; at 50.0 µM; hits give high values
Procedure, shortened: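 Cells of a genetically altered yeast strain, deficient in DNA damage repair, were treated with compound. Their growth was then compared with that of vehicle-treated cultures to give inhibition.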

Measured: growth inhibition

Cc1c([N+](=O)[O-])ccc2c1C(=O)c1ccccc1C2=O
inactive: [1] -41.6% | [2] -0.35% | [3] -39.9% | [4] 2.7% | [5] -5.7% | [6] 39.5%

C[n+]1cccc2cc(Br)ccc21
inactive: [1] -5.3% | [2] -8.6% | [3] -13.2% | [4] 9.7% | [5] 11.6% | [6] -15.5%

COC1C(=O)CCC2(CO2)C1(O)C1(C)OC1CC=C(C)C (stereo unspecified)
inactive: [1] -22.9% | [2] -34.4% | [3] -31.6% | [4] -5.2% | [5] -28.2% | [6] -25.8%

Cc1cccc(OCC(O)CN(Cc2ccsc2)c2ccccn2)c1 (stereo unspecified)
inactive: [1] 18.4% | [2] 16.4% | [3] 18.2% | [4] 37.3% | [5] 14.9% | [6] 8.2%

COC(=O)/C(C#N)=C(/NCCN)Nc1ccccc1
inactive: [1] -10.5% | [2] -16.4% | [3] -39% | [4] 10.1% | [5] -3.1% | [6] -8.15%

CCOC(=O)CC(C)CCO (stereo unspecified)
inactive: [1] 5.4% | [2] -5.8% | [3] -11.4% | [4] -0.2% | [5] -0.3% | [6] -8.9%

NNCCc1n[nH]c(=O)n1N
inactive: [1] -3.5% | [2] -18.4% | [3] 9.55% | [4] 2.55% | [5] 5.1% | [6] -8.15%

CC1=NN(C(=O)Cc2ccccc2)C(=O)/C1=C\c1ccco1
inactive: [1] -37.9% | [2] -37.4% | [3] -47.9% | [4] -13.8% | [5] -25.9% | [6] -55.9%

C1=CCC(C(Nc2nncs2)Nc2nncs2)CC1 (stereo unspecified)
inactive: [1] 6.25% | [2] 3.95% | [3] 19.6% | [4] 7.05% | [5] -24.9% | [6] 9.25%

CCOc1c(N=Nc2ccc([N+](=O)[O-])cc2)c(C)nn1C(N)=S
inactive: [1] -8% | [2] 8.05% | [3] 15.3% | [4] -27.4% | [5] 13.1% | [6] 15.9%

CCOC(=O)C1SCCC1(C)O (stereo unspecified)
inactive: [1] 18.9% | [2] 21.7% | [3] 16.6% | [4] 16.8% | [5] 3.55% | [6] 12.7%

CCOc1snc(C(Cl)(Cl)Cl)c1Cl
inactive: [1] 9.7% | [2] 15.3% | [3] 5.05% | [4] 18% | [5] 22.3% | [6] 8.2%

CCCCCn1[nH]nc(C(=O)OC)c1=O (tested in a mixture with another compound)
inactive: [1] 18.8% | [2] 17.1% | [3] 23.1% | [4] 27.5% | [5] 30.5% | [6] 34.4%

CC(=O)c1cccc(NC(=O)N(C)C2CCCCC2)c1
inactive: [1] 5.65% | [2] 13.7% | [3] -3.65% | [4] -15.6% | [5] -7.45% | [6] -22.1%

[N-]=[N+]=Nc1ccnc2cc(C(F)(F)F)ccc12
inactive: [1] -31.5% | [2] 3.35% | [3] -2.25% | [4] -36.7% | [5] 4.45% | [6] 11.1%

CCNc1nnc(-c2nsc3ccccc23)s1
inactive: [1] -12.7% | [2] -36.1% | [3] -10.1% | [4] -11.5% | [5] -27.5% | [6] -18.9%

Nc1ccccc1C(=O)CCc1c[nH]c2ccccc12
inactive: [1] 5.05% | [2] 9.05% | [3] 7.6% | [4] -42.4% | [5] -12.1% | [6] 12.3%

O=C(NCc1ccccc1)C1C2CCC(C2)C1C(=O)NCc1ccccc1 (stereo unspecified)
inactive: [1] -0.85% | [2] 50.8% | [3] -1.95% | [4] -2.35% | [5] 22.9% | [6] -6.35%

CCOC(=O)N1N=NC(c2ccccc2)C1(c1ccccc1)N1CCOCC1 (stereo unspecified)
inactive: [1] 38.8% | [2] -14.8% | [3] 30.3% | [4] 4.05% | [5] 10.4% | [6] 8.7%

CSc1nc(SC)c(Nc2cccc(C)c2)c(SC)n1
inactive: [1] -8.65% | [2] 7.7% | [3] 4.2% | [4] -38% | [5] 21.8% | [6] -0.3%

C=CCOC(=O)Oc1ccc(Cl)cc1
inactive: [1] 27.6% | [2] -13.9% | [3] 23.1% | [4] -0.85% | [5] -2.7% | [6] 28.6%

CCOC(=O)C1=C(C(=O)c2ccc(C)cc2)C(c2ccc([N+](=O)[O-])cc2)C(C(=O)c2ccc(C)cc2)=C(C(=O)OCC)N1
inactive: [1] -27.3% | [2] -18.2% | [3] -8.9% | [4] -12.4% | [5] -14.9% | [6] -11.7%

ONc1ccc(Cl)cc1
inactive: [1] -8.85% | [2] -11.8% | [3] -2.7% | [4] -10.8% | [5] 21.1% | [6] -6.6%

Brc1ccc(CN(Cc2ccccc2)Cc2ccccc2)cc1
inactive: [1] -13.3% | [2] -8.3% | [3] 1.55% | [4] -10.4% | [5] 10.7% | [6] 4.75%

Cc1nc2ccc(Cl)cc2c(Cl)c1CCCl
inactive: [1] 12.1% | [2] 6.5% | [3] -19.9% | [4] -8.15% | [5] 31.5% | [6] 13.8%

O=C(O)/C=C/C(=O)N(c1ccccc1)N(C(=O)/C=C/C(=O)O)c1ccccc1
inactive: [1] 5.9% | [2] -9.05% | [3] 5.15% | [4] 5.65% | [5] 5.55% | [6] 17.5%

CCC(CC)C(=O)OCCCCC1CCCO1 (stereo unspecified)
inactive: [1] 6.25% | [2] 11.2% | [3] 4.75% | [4] -16.6% | [5] 12.2% | [6] -2.65%

CO/C=C/c1cc2c(cc1Br)OCO2
inactive: [1] 10.9% | [2] 5.15% | [3] 25.4% | [4] 0.75% | [5] 11.4% | [6] 12.3%

CCC(=O)c1c(NOC2OCC(OC(C)=O)C(OC(C)=O)C2OC(C)=O)nc(OC)n(C)c1=O (stereo unspecified)
inactive: [1] -18.3% | [2] -0.65% | [3] -35.2% | [4] 9.6% | [5] -24.8% | [6] -11.5%

O=C1c2cc(Cl)ccc2NC(=NC2CCCC2)C2CSCN12 (stereo unspecified)
inactive: [1] 7.8% | [2] -13.2% | [3] 2.8% | [4] -6.35% | [5] -22.8% | [6] 16.6%

CC1=C(c2ccccc2)OS(=O)(=O)CC1N(C)C (stereo unspecified)
inactive: [1] -2.6% | [2] -16.4% | [3] -1.65% | [4] -6.95% | [5] -7.4% | [6] -2.35%

COc1cc(C(=O)C(C)Br)cc(OC)c1OC (stereo unspecified)
inactive: [1] 3.1% | [2] 46.1% | [3] 64.9% | [4] -23% | [5] 68.2% | [6] 62.4%

CC(=Nc1ccc(Cl)cc1)c1ccncc1
inactive: [1] -31.9% | [2] -14.5% | [3] -14.8% | [4] -6.4% | [5] 1.3% | [6] -1.8%

CSc1ccc(NC(=O)Nc2cc(C)ccn2)cc1
inactive: [1] 5.8% | [2] -11.1% | [3] -45.7% | [4] -37.8% | [5] -61% | [6] 10.6%

C1CNCCNCCN1
inactive: [1] 7.65% | [2] -1.05% | [3] 10.1% | [4] 21.1% | [5] 25.5% | [6] -4.3%

CC(C)(C)C1=CC(=N/N=c2\scc(-c3ccccc3)n2Cc2ccccc2)C=C(C(C)(C)C)C1=O
inactive: [1] 17.4% | [2] -4.6% | [3] -5.35% | [4] -29.5% | [5] -11.6% | [6] -2.6%

Cc1cccc2sc(=S)[nH]c12
inactive: [1] 35% | [2] 18.6% | [3] 28.9% | [4] 19.9% | [5] 29.8% | [6] 30.6%

O=C(CBr)c1cc(-c2ccc(Cl)cc2)nc2c(-c3ccccc3)cccc12
inactive: [1] 14.2% | [2] 1.2% | [3] 27.6% | [4] 48.9% | [5] 2.15% | [6] 14.4%

CCC(=O)c1ccc2ccccc2c1
inactive: [1] 5.1% | [2] 3.75% | [3] -0.65% | [4] -10.1% | [5] -2.1% | [6] -0.55%

Cc1cc(N=Nc2ccc(C(=O)O)cc2)c(N)cc1N
inactive: [1] -34.5% | [2] -5.55% | [3] -7.1% | [4] -21.4% | [5] 9.7% | [6] -7.5%

OC(C(c1ccccc1)N1CCCCC1)C(O)(c1ccccc1)c1ccccc1 (stereo unspecified)
inactive: [1] 12.2% | [2] -3.15% | [3] 22.6% | [4] 24.9% | [5] 6.2% | [6] -0.5%
